Screening data: PubChem, Broad Institute
RAD52 anneal inh – RAD52 DNA annealing inhibitors, primary screen, biochemical, FRET, single point, set 2; recombinant RAD52 DNA annealing, FRET fluorescence; inhibition, % at 18.7 µM; 360,000 compounds, 0.46% hits;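 active = every replicate showing at least 50% inhibition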
Ecoli rRNA inh – reduced GFP signal of wild-type E. coli, primary screen, bacterial rRNA inhibitor project, GFP/RFP fluorescence, OD600, single point; GFP signal change (wild-type ribosome), % (test concentration not listed); E. coli WT GFP vs humanized-ribosome RFP mutants, 24 h; active compounds read low; DMSO median 0, no signal -100; 350,000 compounds, 1.6% hits;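 active = significant combined selectivity score with lowered wild-type GFP, culture density cut under 30%, mutant RFP and density less affected; inactive = any of these conditions unmet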
NSD2 inh – NSD2 histone methyltransferase inhibitors, primary screen, biochemical, AlphaScreen, single concentration, set 2. Histone-lysine N-methyltransferase NSD2 (Homo sapiens), O96028. NSD2 peptide methylation, 120 min. inhibition, % at 12.5 µM. 310,000 compounds, 0.54% hits. AID 743445, 2014; in the data active = inhibition above about 50%
CASP6 VEID inh – human caspase-6 inhibitors, primary screen, biochemical, VEID-R110 fluorescence, single point, set 2 | P55212 | purified caspase-6, Z-VEID-R110 cleavage fluorescence | inhibition, % at 12.5 µM | 350,000 compounds, 0.53% hits | AID 686996, 2013;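 active = mean inhibition across replicates at least about 35%, with every replicate also reaching that limit, limit read from the data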;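 also: 0% = median of neutral control wells and 100% = no fluorescence left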
Target sequence (P55212 24-179 limits assumed): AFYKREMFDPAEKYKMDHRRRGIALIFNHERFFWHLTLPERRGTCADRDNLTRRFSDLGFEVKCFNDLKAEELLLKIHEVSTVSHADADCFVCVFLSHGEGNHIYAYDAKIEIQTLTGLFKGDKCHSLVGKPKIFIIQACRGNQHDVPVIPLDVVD
Target sequence (P55212 194-293 limits assumed): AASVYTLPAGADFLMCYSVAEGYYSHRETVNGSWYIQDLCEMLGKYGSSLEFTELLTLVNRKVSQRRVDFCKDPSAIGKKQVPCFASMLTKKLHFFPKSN
MLL AF4-AF9 inh – inhibitors of AF4 peptide binding to AF9, primary screen, biochemical, AlphaScreen, biotin-AF4 peptide, FLAG-AF9, single point | 350,000 compounds, 0.47% hits | inhibition, % at 10 µM | AID 651704, 2012;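 active = every replicate reaching a set inhibition limit, whatever the replicate mean, cut at about 25% in these data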;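 also: 0% = plate neutral control median and 100% = total signal loss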
AlphaScreen art – AlphaScreen signal interference with preloaded methylated product, dose response, artefact control for NSD2 inhibitor project, biochemical, cherry-picked samples; shares compounds with NSD2 inh; AlphaScreen artifact counterscreen, preloaded methylated H4 peptide; AC35, µM (top dose mostly 10 µM), inactives show top-dose activity change, negative = signal loss; 1,500 compounds, 9.4% hits; call rule not given here
Numbers without * were called inactive. A selection: hits, their analogues and other compounds. The true share with any hit is near 2.5%.

Results for CCN(CC)CCCN=C(C)c1c(O)n(C2CCCCC2)c(=O)[nH]c1=O ?
NSD2 inh: 49

What do the screens show for `COc1cccc(CN2CC3(C2)[C@H](c2ccccc2)[C@H](CO)N3C(=O)Cc2ccccc2)c1`?
RAD52 anneal inh: 0; Ecoli rRNA inh: -5; CASP6 VEID inh: -1; MLL AF4-AF9 inh: 2

What do the screens show for `CCNCCNc1ccc([N+](=O)[O-])c2cccnc12`?
RAD52 anneal inh: 6; Ecoli rRNA inh: -21; NSD2 inh: 100*; CASP6 VEID inh: -4; MLL AF4-AF9 inh: -2; AlphaScreen art: -4%

What do the screens show for `CCCC#Cc1ccc([C@@H]2[C@H]3CN(C(=O)Cc4ccccn4)CCCCN3[C@H]2CO)cc1`?
RAD52 anneal inh: -37; Ecoli rRNA inh: 2; CASP6 VEID inh: 0; MLL AF4-AF9 inh: 1

Results for Nc1c(C(=O)NC2CCCC2)c2nc3ccccc3nc2n1CC1CCCO1 (stereo unspecified) ?
NSD2 inh: 82*; AlphaScreen art: 27%

Results for Nc1c(C(=O)NCC2CCCO2)c2nc3ccccc3nc2n1Cc1ccco1 (stereo unspecified) ?
RAD52 anneal inh: -64; Ecoli rRNA inh: 7; NSD2 inh: -9; CASP6 VEID inh: 4

How did Cc1ccc(OC(=O)N(C)C[C@@H]2OCc3ccccc3-c3c(n(C)c4ccccc34)C(=O)N([C@@H](C)CO)C[C@H]2C)cc1 do in these assays?
RAD52 anneal inh: 15; Ecoli rRNA inh: -2; CASP6 VEID inh: 1; MLL AF4-AF9 inh: 8

How did CCN1/C(=C/C=C/C2=[N+](CC)c3ccccc3C2(C)C)C(C)(C)c2ccccc21 do in these assays?
RAD52 anneal inh: inactive; Ecoli rRNA inh: 103; NSD2 inh: 55*; CASP6 VEID inh: -30; MLL AF4-AF9 inh: 3; AlphaScreen art: -11%

What do the screens show for `CCCC(=O)NC1=C(N2CC2)C(=O)C(NC(=O)CCC)=C(N2CC2)C1=O`?
RAD52 anneal inh: -12; Ecoli rRNA inh: -5; NSD2 inh: 92*; CASP6 VEID inh: 21; MLL AF4-AF9 inh: 0; AlphaScreen art: -1%

How did COC(=O)[C@H]1[C@H](CO)[C@H]2Cn3c(ccc(C4=CCCC4)c3=O)[C@@H]1N2Cc1ccccn1 do in these assays?
RAD52 anneal inh: -43; Ecoli rRNA inh: 5; CASP6 VEID inh: 4; MLL AF4-AF9 inh: 0

Results for C/C=C/c1ccc(C2[C@@H]3CN(C(=O)c4cnccn4)C[C@H]2N3)cc1 (stereo partly specified) ?
RAD52 anneal inh: 18; Ecoli rRNA inh: 7; CASP6 VEID inh: 0; MLL AF4-AF9 inh: -5

Results for COc1cccc(-c2ccc([C@@H]3[C@H](CO)N4CCCCN(C(=O)Cc5ccncc5)C[C@@H]34)cc2)c1 ?
RAD52 anneal inh: -52; Ecoli rRNA inh: -3; CASP6 VEID inh: 1; MLL AF4-AF9 inh: -6

Results for CN(C)c1ccccc1 ?
RAD52 anneal inh: 6; Ecoli rRNA inh: 16; NSD2 inh: -3; CASP6 VEID inh: -1; MLL AF4-AF9 inh: -3

What do the screens show for `O=[N+]([O-])c1ccc(N(CCO)CCO)c2c1no[n+]2[O-]`?
RAD52 anneal inh: -408; Ecoli rRNA inh: -39; NSD2 inh: 135*; CASP6 VEID inh: -6; MLL AF4-AF9 inh: 2; AlphaScreen art: -1%

Results for Cc1cccc(N=Nc2ccc(N(C)C)cc2)c1 ?
RAD52 anneal inh: 0; Ecoli rRNA inh: 19; NSD2 inh: 51*; CASP6 VEID inh: 2; MLL AF4-AF9 inh: 27*; AlphaScreen art: 8.4µM*

What do the screens show for `Cc1ccc(N2C(=O)NC(=O)/C(=C/c3ccc(OC(=O)c4cccs4)cc3)C2=O)cc1`?
NSD2 inh: 127*; AlphaScreen art: -4%

What do the screens show for `CCCC(=O)Nc1ccc(N2CCN(CC)CC2)c(Cl)c1`?
NSD2 inh: 6

What do the screens show for `COc1ccc(-c2ccc([C@H]3[C@H](CO)N4CCCCN(C(=O)Cc5ccccc5)C[C@@H]34)cc2)cc1`?
RAD52 anneal inh: -3; Ecoli rRNA inh: -56; CASP6 VEID inh: -2; MLL AF4-AF9 inh: 4
